# Results published in PubChem BioAssay (NCATS).
# Records with an inconclusive call do not appear. Entries that show only a call come without a potency. The source made the active and inactive calls. Calls follow the shape of the full dose curve.
# Assay: Cytotoxicity counterscreen for inhibitors of SARS-CoV-2 cell entry (AID 1645845); also: nearly all actives have a fitted effect of over 50% in size
# Conditions: cell viability (SARS-CoV-2 entry assay cells); series mostly up to 57.1 µM
# Excerpt: Assay Provider: Wei Zheng, Ph.D.
# National Center for Advancing Translational Sciences, National Institute of Health, Rockville, MD.
# SARS-CoV-2 spike protein, within the viral envelope, mediates viral attachment and infection of host cells. The SARS-CoV-2 spike protein specifically binds to the host receptor ACE2 (Angiotensin-converting enzyme 2). This interaction promotes endocytosis of the viral particle, additional events lead to viral-host cell membrane fusion and release of the viral contents, allowing viral replication.
# While SARS-CoV-2 requires BSL-3 facilities for live virus work, pseudo-typed partices (PP) that incorporate SARS-CoV-2 spike proteins without replication elements could facilitate studies on viral entry mechanisms in a BSL-2 setting. This PP cell entry assay could also enable screening of small molecule compound libraries in BSL-2 setting to identify inhibitors of SARS-CoV-2 cell entry. To eliminate false positive compounds, ATP content cytotoxicity assay was screened in the same cell line.
# SEQUENCE No. (e.g., 1, 2, 3, etc.); […] (e.g., Cells, Incubation, Reagent, etc.); VALUE and DESCRIPTION.
# 1. Cells. Seed 1500 HEK293-ACE2 cells (Expi293F with stable expression of human ACE2) in 2 uL/well media (DMEM, 10% FBS, 1x L-glutamine, 1x Pen/Strep, 1 ug/ml puromycin) in white 1536-well assay plates (Greiner #782073).
# 2. Incubation. Incubate at 37 C with 5% CO2 overnight (~16 h).
# 3. Compounds. Dispense 23 nL/well compounds in DMSO via pin transfer.
# 4. Incubation. Incubate for 1 h at 37C 5% CO2.
# 5. Reagent. Dispense 2 uL/well of media (DMEM, 10% FBS, 1x L-glutamine, 1x Pen/Strep, 1 ug/ml puromycin).
# 6. Incubation. Incubate at for 48h at 37C 5% CO2
# 7. Reagent. Dispense 4 uL/well of ATPLite 1step luminescence assay reagent (PerkinElmer #6016739).
# 8. Incubation. Incubate for 15 min at room temperature.
# 9. Detection. Read luminescence signal (Viewlux plate reader, PerkinElmer). Data was normalized with wells containing cells as 100%, and wells without cells (media only control) as 0%.
Structure (SMILES),Potency,"activity change, negative = cytotoxicity"
C/C(=N\O)[C@@H](C)NCC(C)(C)CN[C@H](C)/C(C)=N/O,inactive,
CCO[C@H](Cc1ccc(OCCc2ccc(OS(C)(=O)=O)cc2)cc1)C(=O)O,inactive,
NC(=O)NC1N=C([O][Al])NC1=O (stereo not given),inactive,
CC(=O)Oc1cccc(O)c1,inactive,
O=C(O[C@H]1CN2CCC1CC2)N1CCc2ccccc2[C@@H]1c1ccccc1,inactive,
NC(N)=NCCN1CCCCCCC1,,0.589% [at 0.702 µM] (inactive)
C[N+]1(C)[C@@H]2CC(OC(=O)[C@H](CO)c3ccccc3)C[C@H]1[C@@H]1O[C@@H]12 (stereo not given in full),inactive,
CCCCCCCCCCCCCCCCO,inactive,
Nc1ccc([As](=O)(O)O)cc1,inactive,
CC1(C)O[C@@H]2C[C@H]3[C@@H]4CCC5=CC(=O)C=C[C@]5(C)[C@@H]4[C@@H](O)C[C@]3(C)[C@]2(C(=O)CO)O1,inactive,
C[C@@H]1CN(c2c(F)c(F)c3c(=O)c(C(=O)O)cn(C4CC4)c3c2F)C[C@H](C)N1,inactive,
CC(=O)NCCCS(=O)(=O)O,inactive,
CO[C@@]1(NC(=O)CSCC#N)C(=O)N2C(C(=O)O)=C(CSc3nnnn3C)CS[C@@H]21,inactive,
Clc1cccc(C(c2ccc3nc[nH]c3c2)n2ccnc2)c1 (stereo not given),inactive,
Cc1cc2nc3c(=O)[nH]c(=O)nc-3n(C[C@H](O)[C@H](O)[C@H](O)CO)c2cc1C,inactive,
COC(=O)CCCCC(CCSS/C(CCO)=C(\C)N(C=O)Cc1cnc(C)nc1N)SC(C)=O (stereo not given),inactive,
COc1ccnc(CS(=O)c2nc3ccc(OC(F)F)cc3[nH]2)c1OC (stereo not given),inactive,
CN[C@@H]1[C@@H](O)[C@@H](O[C@@H]2[C@H](O)[C@H](O[C@H]3OC(CN)=CC[C@H]3N)[C@@H](N)C[C@H]2N)OCC1(C)O (stereo not given in full),inactive,
O=C(O)CNC(=O)c1ccccc1,inactive,
C[C@@H]1CC2=CC(=O)CC[C@@H]2[C@H]2CC[C@@]3(C)[C@@H](CC[C@]3(C)O)[C@@H]21,inactive,

Structure (SMILES),Potency,"activity change, negative = cytotoxicity"
C[C@]12CC[C@H]3[C@@H](CCC4=CC(=O)CC[C@@H]43)[C@@H]1CC[C@@H]2OC(=O)CCc1ccco1,inactive,
NC(=O)c1cc[n+](CC2=C(C(=O)[O-])N3C(=O)[C@@H](NC(=O)Cc4cccs4)[C@H]3SC2)cc1,inactive,
CC(=O)N(CC(O)CO)c1c(I)c(C(=O)NCCO)c(I)c(C(=O)NCC(O)CO)c1I (stereo not given),inactive,
C=CCN1CCc2nc(N)sc2CC1,inactive,
Nc1ccn([C@@H]2CS[C@H](CO)O2)c(=O)n1,inactive,
CNCCCCOc1ccccc1Cc1ccccc1,inactive,
CC12CCC(CC1)C(C)(C)O2,inactive,
C[C@]12CC[C@@H]3c4ccc(OC(=O)N(CCCl)CCCl)cc4CC[C@H]3[C@@H]1CC[C@@H]2O,inactive,
O=C(CO)[C@@H](O)[C@H](O)[C@@H](O)CO,inactive,
C[C@H]1O[C@@H](n2cc(F)c(=O)[nH]c2=O)[C@H](O)[C@@H]1O,inactive,
O=c1[nH]c(=O)n([C@H]2C[C@H](O)[C@@H](CO)O2)cc1I,inactive,
CCC[C@@H]1C[C@@H](C(=O)N[C@@H]([C@H]2O[C@H](SC)[C@H](O)[C@@H](O)[C@H]2O)[C@@H](C)O)N(C)C1,inactive,
CCn1ccc(NS(=O)(=O)c2ccc(N)cc2)nc1=O,inactive,
CN/C(=C\[N+](=O)[O-])NCCSCc1csc(CN(C)C)n1,inactive,
O=c1[nH]c(=O)n([C@H]2CCCO2)cc1F,inactive,
CCC1(C)CC(=O)NC1=O (stereo not given),inactive,
C[C@]12CC[C@H]3[C@@H](CC[C@@]45O[C@H]4C(O)=C(C#N)C[C@]35C)[C@H]1CC[C@H]2O,inactive,
Cc1ccnc(NS(=O)(=O)c2ccc(N)cc2)n1,inactive,
Cc1cc(O)c2c(O)c3c(O)cccc3cc2c1,inactive,
CCCc1nc(C(C)(C)O)c(C(=O)OCc2oc(=O)oc2C)n1Cc1ccc(-c2ccccc2-c2nn[nH]n2)cc1,inactive,
